# Screening data (PubChem)
# TLR4 MyD88 comp: inhibitors of TLR4-MyD88 association in cells, primary screen, cell-based, HeLa CL3-4, BLA complementation, FRET ratio | HeLa CL3-4 TLR4/MyD88 BLA complementation | actives 0.18% (n = 200,000) | inhibition, % at 8.4 µM; in the data active = inhibition above about 25%;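 note: 0% = vehicle and 100% = reference inhibitor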
# Granule exo inh: LAMP-1 surface exposure blockers, TALL-104 cells – cell-based, flow cytometry, MLPCN library, primary screen. TALL-104 LAMP-1 surface exposure; cells stimulated with thapsigargin and PMA. inhibition, % at 10 µM. actives 0.66% (n = 360,000);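 active = inhibition above about 55%, limit read from the data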
# NOD2 RIPK2 PPI: NOD2-RIPK2 binding disruptors in cells, primary screen, fluorescence, CHO cells, BLA complementation; CCF4 ratio; actives 0.38% (n = 360,000); Receptor-interacting serine/threonine-protein kinase 2 (Homo sapiens), O43353; AID 624267, 2012; inhibition, % at 4.98 µM; in the data active = inhibition above about 21%;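 note: 0% = vehicle only and 100% = reference blocker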
# TLR9-MyD88 block: inhibitors of TLR9-MyD88 association in cells, primary screen, cell-based, CHO, BLA complementation, fluorescence; CCF4 FRET ratio; actives 0.21% (n = 340,000); AID 504734, 2011; inhibition, % at 4.98 µM; Toll-like receptor 9 (Homo sapiens) + Myeloid differentiation primary response protein …;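 active = inhibition above the mean over all tested compounds plus 3 SD, cut at about 21% in these data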;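 note: 0% = DMSO only wells and 100% = clavulanate BLA inhibitor control wells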
# ABHD5-PLIN5 inh: ABHD5-PLIN5 interaction inhibitors, primary screen, cell lysate, split luciferase complementation, luminescence; Perilipin-5 (Homo sapiens) + 1-acylglycerol-3-phosphate O-acyltransferase ABHD5 (Homo …; inhibition, % at 4 µM; actives 0.78% (n = 360,000); Split G. princeps luciferase complementation, 4 h;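 active = inhibition above the mean inhibition across every tested compound plus 3 SD, cut at about 22% in these data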;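 note: 0% = DMSO only wells and the 100% control is not disclosed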
# B2AR ag: beta2AR agonists driving receptor internalization, primary screen, cell-based, FAP fluorogen, flow cytometry; actives 0.43% (n = 340,000); AID 504454, 2011; response, % (concentration not given with the values); Beta-2 adrenergic receptor (Homo sapiens), P07550; Am2.2-beta2AR cells;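 active = response above a set limit, near 3 SD of response in nonfluorescent compounds, cut at about 42% in these data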
# B2AR ag CP1: beta2AR agonists via receptor internalization, confirmation, cell-based, FAP fluorogen, flow cytometry, single point, cherry pick 1; shares compounds with B2AR ag; Am2.2-beta2AR cells, FAP surface receptor; stronger effect = lower value; percent response (surface receptor), % at 10 µM; actives 25% (n = 1,100); AID 540358, 2011;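 active = surface receptor percent response at or below 58%, roughly 3 SD from nonfluorescent compounds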
# FAP fluor counter: flagged in Am2.2 fluorescence counterscreen for beta-2AR agonists | shares compounds with B2AR ag | 1,100 tested, under 10 active | calls only at 10 µM | Am2.2 cells, FAP fluorogen flow cytometry; stronger effect = lower value;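 active = percent response below a set limit in fluorescence channel 1 and below 50% in channel 8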
# * marks the source's active call; other numbers are inactive results; i = inactive; . = no result shown. This is a sample that favours compounds with a hit; in the whole collection about 2% have one here.
SMILES,TLR4 MyD88 comp,Granule exo inh,NOD2 RIPK2 PPI,TLR9-MyD88 block,ABHD5-PLIN5 inh,B2AR ag,B2AR ag CP1,FAP fluor counter
CCn1nc(C(=O)Nc2nc3ccccc3[nH]2)c2ccccc2c1=O,-3,0,-5,-5,3,-10,.,.
CCc1ccc(C(=O)N2CCN(c3ccc(NC(=O)c4ccco4)cc3)CC2)cc1,.,-5,-9,-12,4,-12,122,i
Cc1cccc(OCC(=O)Nc2ccc3c(c2)nc(CCN2CCN(C)CC2)n3C)c1,-2,4,-9,-4,-2,-1,112,i
COc1ccc(S(=O)(=O)Nc2cccc3c2O[C@H](CN(C)C(=O)Nc2ccc4c(c2)OCO4)[C@@H](C)CN([C@H](C)CO)C3=O)cc1,.,-2,-2,-10,-4,6,.,.
CCCS(=O)(=O)NC(=O)C1(C)CCCN(C(=O)c2cncc(Br)c2)C1 (configuration not stated),.,-5,-16,.,-8,.,.,.
CC1=C(C#N)C(c2cn(-c3ccccc3)nc2-c2cccs2)C(C#N)=C(C)N1,-4,7,0,5,1,108*,13*,i
COc1ccccc1OCCCC(=O)Nc1nccs1,10,0,12,-7,-7,76*,59,i
COc1ccccc1CCC(=O)Nc1cccc(S(=O)(=O)N2CCCCCC2)c1,.,-3,2,3,2,54*,10*,i
COc1ccc(-c2nn(-c3ccccc3)cc2C(=O)Nc2nccs2)cc1,5,0,1,-15,4,43*,154,i
COc1ccc(Cn2c(SCc3cc(C)ccc3C)nc3cc(OC)c(OC)cc3c2=N)cc1,4,42,4,4,2,43*,20*,i
O=C(NCCO)c1ccc2nc(-c3ccco3)c(-c3ccco3)nc2c1,12,-2,0,-1,7,-6,.,.
CC1Cc2[nH]c(=S)[nH]c(=O)c2C(c2ccc(F)cc2)O1 (configuration not stated),.,-2,-2,.,1,.,.,.
CCc1nc2c(OCc3c(C)noc3C)cccn2c1N(C=O)Cc1ccc(OC)cc1,.,0,-11,.,-3,.,.,.
Cc1ccc(Cn2ccc(NC(=O)c3cc4nc(-c5ccco5)cc(C(F)(F)F)n4n3)n2)cc1,-15,0,-11,-9,6,112*,7.1*,i
O=C(Nc1ccc(Nc2ccccc2)cc1)c1ccc(Cl)cc1,.,10,-2,6,-6,1,.,.
NC(=O)CC(NC(=O)Cc1cccc2ccccc12)c1ccc(NCCCN2CCCC2=O)c([N+](=O)[O-])c1 (configuration not stated),.,-6,-7,1,8,103*,17*,i
COc1ccc(/C=C2\SC(N)=NC2=O)cc1,.,-1,-6,-8,3,9,.,.
CCCCc1c(-c2ccccc2OC)ncn1CCc1ccccc1OC,.,37,-5,.,12,.,.,.
COc1ccc(OC)c(S(=O)(=O)N(C)CC(=O)N2CCN(c3ccccc3F)CC2)c1,14,-9,8,4,3,-3,106,i
Cc1ccnc(NC(=O)CNC(=O)c2ccc(Br)o2)c1,.,-6,0,-9,-1,-10,.,.
